# Pf Dd2 inh: blocks in vitro growth of P. falciparum Dd2 | 4.3% of 120,000 active | Potency, µM (series often up to 28.9 µM), without a hit: at the top dose activity, negative = inhibition, actives largely listed as inhibitors | P. falciparum Dd2 growth, SYBR Green, 72 h | AID 1347417; active means well fitted inhibition curve with a large enough effect;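 further: plate controls were DMSO vehicle for no effect and reference drug for full effect; nearly all actives have a fitted effect of over 65% in size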
#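 Infected erythrocytes (Dd2, 0.3% parasitemia, 2.5% hematocrit final) are added to compound in RPMI-1640/Albumax II medium, grown 72 h at 37C in low oxygen, then lysed with saponin/Triton-X containing SYBR Green and read by fluorescence.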
# * marks the source's active call; other numbers are inactive results; i = inactive; [ ] = remark or other dose. The full list was thinned out, with hits kept by preference. Potency means the concentration at half of the fitted maximal effect.
SMILES,Pf Dd2 inh
CCCCCn1c(=N)n(CC(O)COc2cccc(C)c2)c2ccccc21 (stereo not given),1µM*
CCc1nc2c(c(-c3ccc(OC)cc3)n1)CCN(C(=O)c1ccccc1)CC2,-22%
COC(=O)c1c(NC(=O)/C=C/c2ccc(OC)cc2)sc2c1CCC2,1%
COc1ccc(NC(=O)c2cc3c(C)nn(-c4ccccc4)c3s2)c(OC)c1,i
COc1ccc(CNC(=O)c2cc3c(n2C)CCN(Cc2ccccc2)C3)cc1OC,-26%
COc1ccc(C(=O)N2CCC3(CC2)CC(OC)CCO3)cn1 (stereo not given),-8%
COc1ccc2[nH]c3c(c2c1)CCNC31CCN(C(=O)c2cccnc2)CC1,-12%
O=C1c2c(nc(CNCc3cccc(Cl)c3)n2Cc2ccccc2)NCCN1Cc1ccccc1F,i
COc1ccc(-c2ccnc(N[C@H]3CO[C@H]4[C@@H]3OC[C@H]4OC(=O)Nc3cccc(C(C)=O)c3)n2)cc1,-28%
Cc1ccc(-n2nnnc2CNC(=O)c2ccccc2S(C)(=O)=O)cc1C,i
COc1ccccc1NC(=O)Cn1c(=O)n(-c2cccc(Cl)c2)c(=O)c2sc3ccccc3c21,i
CCOc1ccc2c(c1)c(=O)c(S(=O)(=O)c1ccc(C)cc1)cn2CC(=O)Nc1ccc(C)cc1,i
O=C(Nc1ccon1)[C@@H]1C[C@@H](c2ccc(F)cc2)N([S+](=O)([O-])c2ccccc2)C1,i
Cc1cnc(NC(=O)c2ccc3c(c2)OCCN(C2CCC2)C3)s1,i
CCCN(CCC)C(=O)CSc1nc2ccccc2c(=O)n1Cc1ccco1,11µM*
Cn1cc(C(=O)N2CC[C@@](C)(O)[C@@H](O)C2)c2ccccc21,-3%
CCC(=O)N(C1CCOCC1)C1CCN(C(=O)c2ccncc2)CC1,i
COc1ccccc1C(=O)N1C2CCCC1CC(=O)C2,3%[44.1 µM]
O=C(c1ccccc1)N1CCCN(c2cc(-c3ccc(Cl)cc3)[nH]n2)CC1,0%
COc1ccc(N2CCN(CC(O)COc3c(OC)cccc3OC)CC2)cc1 (stereo not given),12%
COc1cccc(C2C(C(=O)Nc3ccccc3)=C(C)Nc3nc(-c4ccccc4)nn32)c1OC (stereo not given),i
Cc1ccc2nc(-c3ccccn3)c(Nc3ccccc3C)n2c1,8.9µM*
CCc1nnc(SCC(=O)Nc2ccc(OC)c(OC)c2)c2cc3occc3n12,1%
O=C(Cc1ccccc1)NCC1CN(Cc2ccc(C(=O)O)cc2)CC12CN(c1ccccc1)C2 (stereo not given),i
CCCCOC(=O)c1ccc(Nc2nnc(-n3nc(C)cc3C)c3ccccc23)cc1,-10%
SMILES,Pf Dd2 inh
CC(C)N1CCC(O)(c2csc(CN3CCOCC3)n2)CC1,16%[44.1 µM]
CC(C)NC(=O)c1ccc(CN2C(=O)NC3(CCS(=O)(=O)CC3)C2=O)cc1,-9%
CN(C)C1CCN(Cc2cc3cc4c(cc3nc2-c2ccc(Cl)cc2)OCO4)C1 (stereo not given),11µM*
c1ccc(-n2cnnc2CC2CCNCC2)cc1,-5%
Cc1cc(C)n(-c2nnc(Nc3ccc(C(C)C)cc3)c3ccccc23)n1,6%
O=C(CC1CCCC1)N1CCC2(CC1)CC(N(Cc1ccc(F)cc1)C1CC1)CCO2 (stereo not given),7.9µM*
COc1ccc(-c2cc3c(nc2-c2ccccc2)nc(C(=O)NCCN(C)C)n3C)cn1,7.1µM*
O=C(c1ccc(Cl)cc1)N1CC2(CCCN(Cc3ccccn3)C2)Cc2ccccc21 (stereo not given),-29%
COc1ccc(-c2nc(-c3ccccc3)nc3c2CN(C(=O)c2ccc(C(F)(F)F)cc2)CC3)cc1,8.9µM*
CNC(=O)[C@@H]1C[C@H](n2cc(CNC(=O)c3ccccc3OC)nn2)CN1,15%
Cc1nc2c(c(-c3ccc(O)cc3)n1)CN(Cc1cccn1C)CCC2,-31%
COc1cccc(CN2Cc3nc(-c4cnn(Cc5ccccc5)c4)ccc3OCC2=O)c1,i
CCC(=O)N1CCc2cc(Br)cc(S(=O)(=O)CCC(=O)NCCc3ccccc3)c21,-3%
CCN(CCOC)Cc1cn(C)nc1-c1ccc(C2CCCCC2)cc1,10µM*
Cn1cc(CN2C[C@H](C(=O)Nc3ccc(F)cc3)C[C@@H]2c2cccc(C(F)(F)F)c2)cn1,i
CN(Cc1ccccc1)Cc1cc(CC2(NCc3ccccc3)COC2)no1,i
CC(C)C1CN(C(=O)OC(C)(C)C)C(C)CN1 (stereo not given),26%[44.1 µM]
Cc1cccc(C)c1NC(=O)c1ccc2c(c1)N(Cc1cccc(Cl)c1)C(=O)c1ccccc1S2=O (stereo not given),-16%
C[S+](=O)([O-])c1ccc(-c2nc(C(=O)NC3CC3)n3ccccc23)cc1,i
CCc1ccccc1S(=O)(=O)N1C[C@@H](F)C[C@H]1C(=O)N1CCCCC1,i
CC(C)(C)C(=O)N1C[C@H]2OC(=O)N(CCc3cccc(Cl)c3)[C@H]2C1,6%
Cc1ccc(N2CCC(NS(=O)(=O)c3cn(C)c(C)n3)C2=O)cc1C (stereo not given),-7%
C#CCNC(=O)CC[C@H]1CNC(=O)[C@@H]2[C@@H](CCN2Cc2ccc(O)cc2)N1C,-9%[44.1 µM]
O=C(NCc1cccc(F)c1)N1CCCC(Cn2cnc3cccnc32)C1 (stereo not given),-14%
COc1ccc(-c2nc(-c3ccccc3)nc3c2CN(C(=O)Cc2ccccn2)CC3)cc1,5.6µM*
SMILES,Pf Dd2 inh
COC1CCC12CCN(C(=O)c1ccoc1)CC2 (stereo not given),1%
CCc1ccc(C(=O)N(C)CC2CCOCC2)cc1,-22%
COc1ccc(-c2ccnc3nc(CCc4ccc(OC)c(OC)c4)nn23)cc1,-12%
CCOc1ccc2c(n1)CCN(C(=O)C1(c3ccccc3)CC1)C2,10µM*
Cc1ccc(-c2nc(C3CC(=O)OC34CCCC4)n(CC(=O)O)n2)o1 (stereo not given),2%
Cc1c(CN(C)C(=O)CC2C(=O)NCCN2CC(C)(C)C)[nH]c2ccccc12 (stereo not given),-3%
CCOc1ccccc1CN1CCc2nc(N3CCN(c4ccccc4F)CC3)ncc2C1,8.9µM*
O=C(c1ccncc1)N1CCC2(CC1)CC(c1ccccc1)C(=O)N(C1CC1)C2 (stereo not given),-17%
COc1ccccc1/C=C/CN1CCCC(CCC(=O)Nc2ccccc2F)C1 (stereo not given),8.9µM*
c1ccc2c(c1)CC(Cc1nc(C3CCOC3)n[nH]1)C2 (stereo not given),-2%
CCc1nnc(SCc2nc(-c3ccc(OC)c(OC)c3)oc2C)c2cc3sc(C)cc3n12,39%
CC(=O)N1CCC(NC[C@@H]2C=C(C)[C@H](Cc3nc4ccc(F)cc4[nH]3)C[C@H]2C(C)C)CC1,11µM*
O=C(CC1CCOC2(CCN(S(=O)(=O)Cc3ccccc3F)CC2)C1)NC1CC1 (stereo not given),i
COCc1cc(N2CCc3onc(-c4cccc5ccccc45)c3C2)ncn1,14µM*
COc1ccc(C(=O)c2sc(Nc3ccccc3)nc2N)cc1,8.9µM*
COc1ccc(NC(=O)O[C@@H]2CO[C@H]3[C@@H]2OC[C@@H]3NC(=O)Nc2ccc(C(C)C)cc2)cc1,i
CCOC(=O)C1CCCN(c2ncnc3c2cnn3-c2ccc(C)c(Cl)c2)C1 (stereo not given),62%
C#CCNC(=O)C1CCN(C(=O)C2CN(c3ccc(OC)cc3)C(=O)N2)C1 (stereo not given),-11%

# Screening results (PubChem BioAssay)
